Inconclusive results are not listed. Where a call stands in place of a potency, no number is given. Activity calls are given as the source filed them. The call rests on the fitted dose curve; in most records, active means well fitted curve in the direction sought with a large enough effect; inconclusive means small, poorly fitted or top-dose-only effect, or another doubt; inactive means no such curve, though single readings can be large; an effect the other way counts as inactive or inconclusive.
target: Tyrosine-protein kinase Yes (Homo sapiens) (UniProt P07947); test: qHTS for small molecule inhibitors of Yes1 kinase: Primary Screen (AID 686947); conditions: Yes1 kinase biochemical qHTS inhibition; series mostly up to 76.9 µM; further: nearly all actives have a fitted effect of over 60% in size; further: potency means the concentration at half of the fitted maximal effect
Outline: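 Yes1 (4 nM) preincubated 20 min with compound, then 60 min room-temperature reaction with 0.1 mM ATP and 0.3 mg/mL poly(E4Y) in pH 7.5 Tris, 10 mM MgCl2. ADP measured by ADP-Glo luminescence, normalised to enzyme/no-enzyme controls.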

Sequence of Tyrosine-protein kinase Yes (Homo sapiens) (P07947 whole entry, looked up): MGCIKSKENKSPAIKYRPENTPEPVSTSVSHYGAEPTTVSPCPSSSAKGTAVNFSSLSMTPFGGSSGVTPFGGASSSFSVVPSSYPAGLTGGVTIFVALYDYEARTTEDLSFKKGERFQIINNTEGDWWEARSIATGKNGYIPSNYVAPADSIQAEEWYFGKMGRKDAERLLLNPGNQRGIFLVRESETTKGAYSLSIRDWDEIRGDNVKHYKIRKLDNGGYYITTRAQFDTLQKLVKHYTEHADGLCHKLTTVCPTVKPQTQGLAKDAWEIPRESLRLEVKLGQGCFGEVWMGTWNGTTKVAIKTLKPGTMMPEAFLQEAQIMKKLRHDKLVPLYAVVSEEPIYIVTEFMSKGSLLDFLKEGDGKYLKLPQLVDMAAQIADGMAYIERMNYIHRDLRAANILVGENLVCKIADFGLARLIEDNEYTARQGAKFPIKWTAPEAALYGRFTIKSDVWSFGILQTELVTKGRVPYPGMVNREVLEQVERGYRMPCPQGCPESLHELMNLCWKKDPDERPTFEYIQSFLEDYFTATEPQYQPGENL

Compound	Potency
CCC=CC[C@H]1C(=O)CC[C@@H]1CC(=O)OC	inactive
CCCCc1ccc(NS(=O)(=O)c2ccc(C)c(C(=O)N3CCN(c4cccc(C)c4C)CC3)c2)cc1	inactive
CC(C)Oc1cc(Nc2nc(N[C@@H](C)c3ccc(F)cn3)ncc2Cl)[nH]n1	6.1 nM (active)
COc1ccc2c(c1)CC[C@H]1[C@@H]2CC[C@]2(C)[C@@H](NCCCCCCN3C(=O)C=CC3=O)CC[C@H]12	inactive
CNC(=O)c1cc(COc2nnc(Nc3ccc(Cl)cc3)c3ccoc23)ccn1	inactive
COc1c(C)cnc(Cn2cnc3c(Cl)nc(N)nc32)c1C	inactive
CN(C)CCCNC(=O)c1ccc(-c2cc(O)c3ncccc3c2)cc1	38700 nM (active)
CCOC(=O)[C@@H](N)CCC(=O)N[C@@H](CSCc1ccccc1)C(=O)N[C@@H](C(=O)OCC)c1ccccc1	inactive
COC(=O)Nc1ccc(-c2nc(N3CCOCC3)c3cnn(C4CCN(C(=O)OC)CC4)c3n2)cc1	inactive
O=C(Nc1cccc(Cl)c1)Nc1ncc(CCNc2ncnc3ccsc23)s1	inactive
Nc1ccc(-c2ccc3ncc4ccc(=O)n(-c5cccc(C(F)(F)F)c5)c4c3c2)cn1	27400 nM (active)
Cn1cc(-c2ccc3nnc(Sc4ccc5ncccc5c4)n3n2)cn1	inactive
COc1cc2c(cc1OC)CC(=O)N(CCCN(C)C[C@H]1Cc3cc(OC)c(OC)cc31)CC2	inactive
Cc1nn(Cc2ccccc2Cl)c(C)c1CN(C)CC(O)COc1ccc(Cl)cc1 (configuration not stated)	inactive
Cc1c(C(=O)Nc2ccc(N3C[C@@H](C)O[C@@H](C)C3)nc2)cccc1-c1ccc(OC(F)(F)F)cc1	inactive
O=C(O)c1ccc(O)c2ncc(N3CCOCC3)cc12	inactive
COc1cc2nccc(Oc3ccc(NC(=O)Nc4cc(C)on4)c(Cl)c3)c2cc1OC	772 nM (active)
CC(C)C[C@H](NC(=O)c1cc2ccccc2s1)C(=O)N1CCN(C(=O)[C@H](CO)NS(=O)(=O)c2ccc(Cl)cc2Cl)CC1	inactive
CC1=C[C@@H]2[C@@H]([C@@H](O)C[C@@]3(C)[C@H]2C[C@@H](C)[C@]3(O)C(=O)CO)[C@@]2(C)Cc3cnn(-c4ccccc4)c3C=C12	inactive
O=C1C(CCC(O)c2ccc(F)cc2)C(c2ccc(O)cc2)N1c1ccc(F)cc1 (configuration not stated)	inactive
COc1cc2ncn(-c3cc(OCc4ccccc4S(C)(=O)=O)c(C#N)s3)c2cc1OC	232 nM (active)
CCCCn1c(=O)n(Cc2ccccc2F)c(=O)c2[nH]c(Cc3ccc(NC(C)=O)cc3)nc21	inactive
COc1nc(C)cnc1NS(=O)(=O)c1cccnc1-c1ccc(-c2nnco2)cc1	inactive
Cc1cccc(Nc2nc(N[C@@H]3CCCC[C@H]3N)ncc2C(N)=O)c1	387 nM (active)
Cc1ccc(C(=O)N(CCCN)[C@@H](c2nc3cc(Cl)ccc3c(=O)n2Cc2ccccc2)C(C)C)cc1	inactive
Cc1ccc(NC(=O)c2ccc(CN3CCN(C)CC3)cc2)cc1Nc1nc(-c2cccnc2)cs1	345 nM (active)

tested on: not listed separately; test: qHTS for small molecule inhibitors of Yes1 kinase: Counter Assay (AID 686950); conditions: series mostly up to 76.9 µM;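 further: no kinase present so only ADP-Glo detection of a fixed ADP amount is tested; luminescence from ADP-Glo reporting ADP in a fixed ATP and ADP mixture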
Outline: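 Luminescence read-out from ADP-Glo quantifies a fixed ADP amount (0.02 mM ADP with 0.08 mM ATP) after 60 min at room temperature; signal is normalized between DMSO wells with ATP/ADP and with 0.1 mM ATP alone.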

Compound	outcome
CCC=CC[C@H]1C(=O)CC[C@@H]1CC(=O)OC	inactive
CCCCc1ccc(NS(=O)(=O)c2ccc(C)c(C(=O)N3CCN(c4cccc(C)c4C)CC3)c2)cc1	inactive
CC(C)Oc1cc(Nc2nc(N[C@@H](C)c3ccc(F)cn3)ncc2Cl)[nH]n1	inactive
COc1ccc2c(c1)CC[C@H]1[C@@H]2CC[C@]2(C)[C@@H](NCCCCCCN3C(=O)C=CC3=O)CC[C@H]12	inactive
CNC(=O)c1cc(COc2nnc(Nc3ccc(Cl)cc3)c3ccoc23)ccn1	inactive
COc1c(C)cnc(Cn2cnc3c(Cl)nc(N)nc32)c1C	inactive
CN(C)CCCNC(=O)c1ccc(-c2cc(O)c3ncccc3c2)cc1	inactive
CCOC(=O)[C@@H](N)CCC(=O)N[C@@H](CSCc1ccccc1)C(=O)N[C@@H](C(=O)OCC)c1ccccc1	inactive
COC(=O)Nc1ccc(-c2nc(N3CCOCC3)c3cnn(C4CCN(C(=O)OC)CC4)c3n2)cc1	inactive
O=C(Nc1cccc(Cl)c1)Nc1ncc(CCNc2ncnc3ccsc23)s1	inactive
Nc1ccc(-c2ccc3ncc4ccc(=O)n(-c5cccc(C(F)(F)F)c5)c4c3c2)cn1	inactive
Cn1cc(-c2ccc3nnc(Sc4ccc5ncccc5c4)n3n2)cn1	inactive
COc1cc2c(cc1OC)CC(=O)N(CCCN(C)C[C@H]1Cc3cc(OC)c(OC)cc31)CC2	inactive
Cc1nn(Cc2ccccc2Cl)c(C)c1CN(C)CC(O)COc1ccc(Cl)cc1 (configuration not stated)	inactive
Cc1c(C(=O)Nc2ccc(N3C[C@@H](C)O[C@@H](C)C3)nc2)cccc1-c1ccc(OC(F)(F)F)cc1	inactive
O=C(O)c1ccc(O)c2ncc(N3CCOCC3)cc12	inactive
COc1cc2nccc(Oc3ccc(NC(=O)Nc4cc(C)on4)c(Cl)c3)c2cc1OC	inactive
CC(C)C[C@H](NC(=O)c1cc2ccccc2s1)C(=O)N1CCN(C(=O)[C@H](CO)NS(=O)(=O)c2ccc(Cl)cc2Cl)CC1	inactive
CC1=C[C@@H]2[C@@H]([C@@H](O)C[C@@]3(C)[C@H]2C[C@@H](C)[C@]3(O)C(=O)CO)[C@@]2(C)Cc3cnn(-c4ccccc4)c3C=C12	inactive
O=C1C(CCC(O)c2ccc(F)cc2)C(c2ccc(O)cc2)N1c1ccc(F)cc1 (configuration not stated)	inactive
COc1cc2ncn(-c3cc(OCc4ccccc4S(C)(=O)=O)c(C#N)s3)c2cc1OC	inactive
CCCCn1c(=O)n(Cc2ccccc2F)c(=O)c2[nH]c(Cc3ccc(NC(C)=O)cc3)nc21	inactive
COc1nc(C)cnc1NS(=O)(=O)c1cccnc1-c1ccc(-c2nnco2)cc1	inactive
Cc1cccc(Nc2nc(N[C@@H]3CCCC[C@H]3N)ncc2C(N)=O)c1	inactive
Cc1ccc(C(=O)N(CCCN)[C@@H](c2nc3cc(Cl)ccc3c(=O)n2Cc2ccccc2)C(C)C)cc1	inactive
Cc1ccc(NC(=O)c2ccc(CN3CCN(C)CC3)cc2)cc1Nc1nc(-c2cccnc2)cs1	inactive
